The nature of test [1]: qHTS profiling of the MIPE4 collection as inhibitors of Plasmodium falciparum (3D7) proliferation (AID 743344).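 Further: scaled between DMSO vehicle wells and 0.29 µM artemisinin as full inhibition.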 The conditions noted are these: P. falciparum 3D7 in erythrocytes, SYBR Green DNA fluorescence, 72 h; at 28.5 µM unless noted. The gist of the method:
(§1)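 Parasite DNA was quantified by SYBR Green I fluorescence (ex 485, em 535 nm) after overnight lysis in saponin/Triton buffer at room temperature. Cultures at 0.3% parasitemia and 2.5% hematocrit were first exposed to compound for 72 h at 37 C; signals were normalised to artemisinin (0.29 uM) and vehicle wells.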
(In general: In qHTS, concentration-response curves come from the screen itself.)

Test [2] is described as follows: qHTS profiling of the MIPE4 collection as inhibitors of Plasmodium falciparum (DD2) proliferation (AID 743345). The conditions noted are these: P. falciparum Dd2 in erythrocytes, SYBR Green DNA, 72 h; at 28.5 µM unless noted. In a few lines:
as §1

Test [3] is described as follows: qHTS profiling of the MIPE4 collection as inhibitors of Plasmodium falciparum (DD2) proliferation (Rep 2) (AID 743346). The conditions noted are these: P. falciparum Dd2 in erythrocytes, SYBR Green DNA, 72 h; at 28.5 µM unless noted. In a few lines:
as §1

A short description of test [4]: qHTS profiling of the MIPE4 collection as inhibitors of Plasmodium falciparum (HB3) proliferation (AID 743347).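 Further: plate controls were DMSO vehicle wells for no effect and artemisinin wells for full effect.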 The conditions noted are these: P. falciparum HB3 in erythrocytes, SYBR Green DNA, 72 h; at 28.5 µM unless noted. In a few lines: as §1
Test [5] in a line: High-throughput drug toxicity screening in the BPDCN cell line Gen2.2 (AID 1224824).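 Further: cells exposed to compounds for 48 h before reading.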 The conditions noted are these: Gen2.2 BPDCN cells; at 45.8 µM (top of the series) unless noted. In a few lines: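 Seed 500 exponentially growing Gen2.2 cells/well; add compounds by pin tool; incubate 48 h, 37 °C, 5% CO2; add CellTiter-Glo, 15 min RT; read luminescence. % activity vs DMSO (100%) and bortezomib (0%).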

The nature of test [6]: High-throughput drug toxicity screening in the BPDCN cell line Cal-1 (AID 1224825). The conditions noted are these: Cal-1 BPDCN cell viability, qHTS; at 45.8 µM (top of the series) unless noted. The gist of the method:
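CellTiter-Glo luminescence after 48 h compound exposure; percent activity scaled with DMSO as 100% and bortezomib (9.2 uM final) as 0%. Cal-1 cells seeded at 500/well in RPMI, 10% FBS, no phenol red.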

Test [7] in a line: qHTS assay for measurement of the activity of small molecule inhibitors on Zika virus induced Caspase-3 activity in human iPSC derived neural progenitor cells (hNPCs) (AID 1224857; active means well fitted inhibition curve with a large enough effect; further: % of control where 0% means no effect; nearly all actives have a fitted effect of over 65% in size). The gist of the method: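 hNPCs seeded 350 cells/well, cultured 16–20 h; compounds added 1 h before ZIKV (2 FFU/cell), 37 C 6 h. Caspase-Glo 3/7 luminescence after 30 min RT; % inhibition from induction scaled to uninfected (0%) and infected (100%) wells.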

Test [8] can be described thus: qHTS assay for measurement of the activity of small molecule inhibitors on Zika virus induced Caspase-3 activity in human astrocytoma cells (AID 1224859; active means well fitted inhibition curve with a large enough effect;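 further: plate controls were ZIKV-infected untreated cells for no effect and uninfected cells for full effect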). The gist of the method: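 Luminescence read-out (Caspase-Glo 3/7, 30 min RT) of caspase activity in SNB-19 cells infected 6 h with ZIKV, 2 FFU/cell, after 1 h compound pretreatment; % inhibition from induction normalised to uninfected (0%) and infected (100%) wells.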

The nature of test [9]: qHTS Screen of the MIPE 4.0 Collection Against Ewings Sarcoma (RDES) (AID 1259252; active means well fitted inhibition curve with a large enough effect; further: nearly all actives have a fitted effect of over 35% in size; further: potency means the concentration at half of the fitted maximal effect). In a few lines: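 Viability screen: 48 h incubation at 37C, 95% humidity, 5% CO2 with serially titrated compound, followed by CellTiter-Glo readout.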

Results on eleven molecules are retold here after PubChem BioAssay (NCATS).

Inconclusive results are not listed. The source made the active and inactive calls. Unless noted, how the calls were made is not given here.

With `Cc1ccc(S(=O)(=O)Nc2nc3ccccc3nc2Nc2ccc3nsnc3c2)cc1`, in test [1], the parasite growth, % of DMSO control is 25.4% [at 9.64 µM]. Also, in test [2], the parasite growth remaining, % of DMSO control (lower = more inhibition) worked out at 88% [at 9.64 µM]. Moreover, the parasite growth, % of control (lower = inhibition) in test [3] worked out at 36% [at 9.64 µM]. Besides, in [4], the growth, % of control worked out at 77.4% [at 9.64 µM]. Moreover, in [5], the cell viability, % of control (lower = more cytotoxic) turned out to be 7.38% [at 23.2 µM]. In addition, in test [6], the viability (% of control) amounted to 14.1% [at 23.2 µM]. For the same molecule, the Potency result in [7] and in test [8] was “inactive” in each case. Further, the Potency in test [9] was 8.12 µM (active).
The molecule `CN[C@@H](C)[C@H]1[C@H](O)C[C@@]2(C)[C@@H]3CC[C@H]4C(C)(C)[C@@H](NC)CC[C@@]45C[C@@]35CC[C@]12C` came in with a parasite growth, % of DMSO control in test [1] of 16.9%. Also, the parasite growth, % of control (lower = inhibition) in [3] was found to be 12.6%. In test [4], this molecule had a growth, % of control of 13.3%. In addition, the cell viability, % of control (lower = more cytotoxic) in test [5] is 71.1%. The viability (% of control) in test [6] was determined as 89.5%. The Potency entry in test [7], in [8] and in test [9] was “inactive” throughout.
As to `O=C1Nc2ccc(I)cc2C1=Cc1cc(Br)c(O)c(Br)c1`, in test [1], the parasite growth, % of DMSO control was found to be 20.7%. Moreover, the parasite growth, % of control (lower = inhibition) in [3] was 32.9%. The same molecule showed a growth, % of control in [4] of 17.7%. For the same molecule, the cell viability, % of control (lower = more cytotoxic) in test [5] turned out to be 562%. Further, the viability (% of control) in test [6] was found to be 106%. Moreover, the Potency result in test [7] and in test [8] was “inactive” in each case. Moreover, the Potency in test [9] is 18.7 µM (active).
The molecule `CC(C)C[C@@H](N)[C@H](O)C(=O)N[C@H](C(=O)N[C@H](C(=O)N[C@@H](CC(=O)O)C(=O)O)C(C)C)C(C)C` showed a parasite growth, % of DMSO control in test [1] of 102%. The molecule also had a parasite growth remaining, % of DMSO control (lower = more inhibition) in test [2] of 99.5%. The same molecule had a growth, % of control in test [4] of 107%. Also, in test [5], the cell viability, % of control (lower = more cytotoxic) stood at 128%. Also, in [6], the viability (% of control) stood at 104%. Moreover, the Potency result in [7] and in test [8] was “inactive” each time. In [9], the Potency is 20.9 µM (active).
For `CNC(=O)[C@H](CC1=CN=C2C=CCC=C12)NC(=O)[C@@H](CC(=O)NO)CC(C)C`, in test [1], the parasite growth, % of DMSO control was found to be 22%. The parasite growth remaining, % of DMSO control (lower = more inhibition) in test [2] was 47.4%. For the same molecule, the growth, % of control in [4] worked out at 18.7%. Also, the cell viability, % of control (lower = more cytotoxic) in test [5] was found to be 31.3%. Also, the viability (% of control) in test [6] was determined as 8.09%. For the same molecule, the Potency result in test [7], in test [8] and in test [9] was “inactive” in each case.
Turning to `CCNC(=O)[C@H]1O[C@@H](n2cnc3c(N)nc(NCCc4ccc(CCC(=O)O)cc4)nc32)[C@H](O)[C@H]1O`, the parasite growth, % of DMSO control in test [1] came to 93.9%. The growth, % of control in test [4] was determined as 99.8%. The cell viability, % of control (lower = more cytotoxic) in test [5] was determined as 96.2%. The viability (% of control) in test [6] stood at 129%. Moreover, the Potency result in test [7], in test [8] and in test [9] was “inactive” in each case.
Regarding `NCC1CCC(C(=O)O)CC1` (configuration not stated), the parasite growth, % of DMSO control in [1] was determined as 428%. For the same molecule, the parasite growth, % of control (lower = inhibition) in test [3] came out at 104%. Moreover, the growth, % of control in test [4] worked out at 159%. Moreover, the cell viability, % of control (lower = more cytotoxic) in test [5] was 110%. In addition, the viability (% of control) in test [6] stood at 115%. The Potency entry in test [7], in [8] and in test [9] was “inactive” each time.
In test [1], `C=CC(=O)Nc1cccc(Sc2nc(Nc3ccc(N4CCN(C)CC4)cc3)ncc2Cl)c1` came in with a parasite growth, % of DMSO control of 4.12%. Moreover, the parasite growth remaining, % of DMSO control (lower = more inhibition) in test [2] was 10.2%. This molecule came in with a growth, % of control in [4] of 1.99%. Moreover, in test [5], the cell viability, % of control (lower = more cytotoxic) worked out at 8.4%. For the same molecule, the viability (% of control) in [6] worked out at 2.56%. Moreover, the Potency result in [7] and in test [8] was “inactive” throughout. Besides, the Potency in test [9] was 18.7 µM (active).
For the molecule `NC(N)=Nc1nc(CSCCC(N)=NS(N)(=O)=O)cs1`, the parasite growth, % of DMSO control in [1] worked out at 74.6%. Also, in test [3], the parasite growth, % of control (lower = inhibition) came out at 84.9%. Moreover, the growth, % of control in test [4] was found to be 92.7%. The cell viability, % of control (lower = more cytotoxic) in [5] was 171%. Besides, the viability (% of control) in test [6] was determined as 50.4%. In addition, the Potency entry in test [7] and in test [8] was “inactive” throughout. Besides, the Potency in test [9] was 11.8 µM (active).
`CO[C@H]1C=CO[C@@]2(C)Oc3c(C)c(O)c4c(O)c(c(C=NN5CCN(C)CC5)c(O)c4c3C2=O)NC(=O)C(C)=CC=C[C@H](C)[C@H](O)[C@@H](C)[C@@H](O)[C@@H](C)[C@H](OC(C)=O)[C@H]1C` showed a parasite growth, % of DMSO control in test [1] of 5.51% [at 5.51 µM]. In addition, the growth, % of control in [4] amounted to 3.06% [at 5.51 µM]. The cell viability, % of control (lower = more cytotoxic) in test [5] worked out at 73% [at 15.3 µM]. In addition, the viability (% of control) in test [6] worked out at 41.4% [at 15.3 µM]. The Potency entry in test [7], in test [8] and in test [9] was “inactive” throughout.
`Cc1cc2nc3c(=O)[nH]c(=O)nc-3n(CC(O)C(O)C(O)CO)c2cc1C` (configuration not stated): the parasite growth, % of DMSO control in test [1] turned out to be 21.3%. The parasite growth remaining, % of DMSO control (lower = more inhibition) in test [2] worked out at 57.4%. Moreover, the growth, % of control in test [4] amounted to 17.8%. Moreover, the cell viability, % of control (lower = more cytotoxic) in test [5] amounted to 77.3%. The viability (% of control) in test [6] was 101%. In addition, the Potency result in test [7], in test [8] and in [9] was “inactive” each time.
